Data reported in PubChem BioAssay AID2235 (The Scripps Research Institute Molecular Screening Center, 2010).
In all, about 320,000 compounds went through this assay and about 2,800 (0.88%) were called active. The entries come from a sample that favours actives as a whole. A number with no mark means an inactive call.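 Rule for the calls: active = inhibition above the mean inhibition of all tested compounds plus 3 SD, computed separately for each screening campaign (cut at about 15% in these data); inactive = the rest.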

The compounds below were run against Serine/threonine-protein phosphatase PP1-alpha catalytic subunit (Homo sapiens) (UniProt P62136) (assay: inhibition of human PP1 catalytic subunit – biochemical, fluorescence, OMFP substrate, single point, counter-screen for PP5 inhibitor project, primary screen (AID 2235)). Conditions: purified PP1alpha, at 6.7 µM, stronger effect = higher value.
Serine/threonine-protein phosphatase PP1-alpha catalytic subunit (Homo sapiens), sequence (P62136 whole entry, looked up): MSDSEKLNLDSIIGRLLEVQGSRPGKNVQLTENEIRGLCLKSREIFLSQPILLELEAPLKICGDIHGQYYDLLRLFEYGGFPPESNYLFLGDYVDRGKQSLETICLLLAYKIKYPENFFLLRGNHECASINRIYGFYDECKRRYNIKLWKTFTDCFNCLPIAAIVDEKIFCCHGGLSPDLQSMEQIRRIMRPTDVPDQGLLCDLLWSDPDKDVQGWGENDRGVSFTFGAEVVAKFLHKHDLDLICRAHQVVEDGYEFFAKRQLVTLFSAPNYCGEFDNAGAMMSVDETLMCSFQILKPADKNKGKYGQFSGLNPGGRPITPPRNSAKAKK

| SMILES | inhibition |
| --- | --- |
| O=C(NCCN1CCOCC1)c1cc(-c2cccs2)nc2ccccc12 | -5.13% |
| CCCOc1ccc(C2c3c(oc4cc(C)c(C)cc4c3=O)C(=O)N2CCCN2CCOCC2)cc1 (centres undefined) | 3.82% |
| CCCc1ccc(OCC(=O)NNC(=S)NC(=O)c2ccco2)cc1 | 18.6% (active) |
| Cc1ccc(C)c(Cn2cnc3c(oc4ccccc43)c2=O)c1 | 1.24% |
| CCN(CC)c1ccc(NC(=O)CN2C(=O)NC3(CCc4ccccc43)C2=O)cc1 (centres undefined) | 3.2% |
| NNC(=O)c1cnn(-c2ccccc2)c1C(F)(F)F | 0.34% |
| Cc1ccc(C2Nc3cccc4cccc(c34)N2)cc1 | 1.42% |
| O=C(COC(=O)c1ccccc1Br)Nc1nnc(-c2ccccc2)o1 | 13.9% |
| CCC(C)N(C(=O)COC(=O)c1nc(Cl)ccc1Cl)C1CCS(=O)(=O)C1 (centres undefined) | -0.12% |
| CN(CCOc1ccccc1)C(=O)c1cc(-c2ccco2)nc2ccccc12 | 11% |
| COC(=O)CC(=O)N1CCN(c2ccc(Cl)c(Cl)c2)CC1 | -1.17% |
| Cc1ccccc1S(=O)(=O)N1[C@@H](c2cccc(Cl)c2)C(C(=O)O)=CC[C@H]1c1ccc(Cl)cc1 | 20.5% (active) |
| CCOC(=O)N1CCN(C(=O)c2ccc3c(=O)n(CCc4ccc(OC)c(OC)c4)c(=O)[nH]c3c2)CC1 | 4.83% |
| CCOc1ccc(-c2n[nH]c(=S)n2/N=C/c2cc3c(cc2[N+](=O)[O-])OCO3)cc1 | 1.23% |
| CCc1ccc(N(CC)c2ncnc3nc[nH]c23)cc1 | 2.16% |
| CCNC(=O)NC(=O)C(C)OC(=O)c1cc(S(=O)(=O)N2CCCCCC2)ccc1OC (centres undefined) | 1.67% |
| CCCn1nnnc1NCc1ccc(CC)cc1 | 0.05% |
| O=C(CCCN1C(=O)/C(=C/c2cccs2)SC1=S)Nc1ccc(O)cc1 | -0.73% |
| O=C(/C=C/c1ccc(F)cc1)NCCNC(=O)/C=C/c1ccc(F)cc1 | -0.56% |
| COc1cc(C(C)=O)ccc1OC(C)C(=O)Nc1ccc(S(=O)(=O)N2CCCC2)cc1 (centres undefined) | -2.63% |
| O=C(c1ccccc1)N1N=C(c2ccccc2O)CC1c1ccc(Br)cc1 (centres undefined) | 6.46% |
| Cc1nc(Cl)cc(N/N=C/c2ccccc2)n1 | -6.15% |
| CSc1ccc(/C=N\NC(=O)CC(=O)NC(C)C)cc1 | -3.41% |
| COC(=O)c1cc(NC(=O)C2C3C=CC(C3)C2C(=O)O)cc(C(=O)OC)c1 (centres undefined) | 2.03% |
| Cc1ccc(-c2nc(SCC(=O)Nc3ccccc3OC(F)F)c3c(C)c(C(=O)O)sc3n2)cc1 | 52% (active) |

| SMILES | inhibition |
| --- | --- |
| O=C(c1ccc(Cl)c(S(=O)(=O)N2CCCCCC2)c1)N1CCN(c2ccc(O)cc2)CC1 | 5.02% |
| COCCCn1c(-c2cccs2)nc2nc3ccccc3nc21 | -1.53% |
| Cc1ccc2nc(N3C(=O)C(O)=C(C(=O)c4ccco4)C3c3cccc(O)c3)sc2c1 (centres undefined) | 21.7% (active) |
| CCN(c1ccccc1)S(=O)(=O)c1ccc(C(=O)Nc2nccs2)cc1 | 1.49% |
| O=C(CSc1nnc(C2CC2)n1Cc1ccccc1)Nc1cccnc1Cl | 18% (active) |
| Cc1cc(NC(=O)CSCc2nc(-c3cccc(Cl)c3)oc2C)no1 | 0.91% |
| O=S(=O)(NN=C1CCCCCCC1)c1ccc(Br)cc1 | -0.57% |
| CC(NCc1ccccc1OC1CCCC1)c1ccccc1 (centres undefined) | -3.47% |
| O=C(NCc1cccs1)c1cc(-c2ccccn2)nc2ccc(Br)cc12 | 0.34% |
| COc1ccc(S(=O)(=O)N2CCOC2CNC(=O)C(=O)NCc2ccncc2)cc1OC (centres undefined) | -2.33% |
| Clc1ccc2c(c1)C1=C(C(c3ccncc3)O2)C(c2ccc(Br)cc2)n2ncnc2N1 (centres undefined) | 20.3% (active) |
| Cc1ccc(-n2nc3ccc(NC(=O)/C=C/c4ccco4)cc3n2)cc1C | 19.2% (active) |
| O=C(O)c1cccc(N=NN2CCCCCC2)c1 | 2.62% |
| CCCCn1c(N)c(N(CCOC)C(=O)c2cccc(OCc3ccccc3)c2)c(=O)[nH]c1=O | -1.96% |
| CCOC(=O)COn1c(=O)c(-c2ccc(OCC)cc2)[n+]([O-])c2ccccc21 | -1.29% |
| Cc1ccc(CSc2nc(-c3ccccc3)c(C#N)c(=O)[nH]2)cc1 | 14.2% |
| Cc1ccc(N2C(=O)C3C4C=CC(CC4)C3C2=O)cc1Br (centres undefined) | -2.3% |
| CCOC(=O)N1CCN(C(c2cccnc2)c2ccc3cccnc3c2O)CC1 (centres undefined) | 3.71% |
| O=C1N=C2SCCN2/C1=C\c1c(Cl)cccc1Cl | 15.4% (active) |
| COc1ccc(-c2nn(-c3ccccc3)cc2/C=C2/SC(=S)N(CCCC(=O)O)C2=O)c(C)c1 | 23.3% (active) |
| O=C(Nc1ccc(S(=O)(=O)NCC2CCCO2)cc1)c1ccc(F)cc1 (centres undefined) | 1.04% |
| COCCCNC(=O)C1CC(=O)N(c2ccc(C)cc2)C1 (centres undefined) | 73.3% (active) |
| CCC(c1nnnn1Cc1ccco1)N(CCc1ccccc1)Cc1cc2cccc(C)c2[nH]c1=O (centres undefined) | 7.62% |
| CCOc1ccc(C(=O)Nc2ccc(S(=O)(=O)NCC3CCCO3)cc2)cc1OCC (centres undefined) | -1.6% |
